Source: PubChem BioAssay (NCI)
The panel holds about 79,000 compounds, 15% with a hit somewhere; the sample as a whole holds those more often. Calls of active or inactive are those of the source. Rule as the data show it: active = growth inhibition above about 70%; inactive = the rest.

Tests used:
[1] = NCI Yeast Anticancer Drug Screen. Data for the rad52 strain (AID 147);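 also: 0% = growth of vehicle-treated control cultures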; conditions: S. cerevisiae rad52 mutant growth inhibition, stronger effect = higher value
Outline: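 Inhibition of yeast growth, referenced to vehicle controls, was the measured output for a strain with defective DNA damage repair.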

[2] = NCI Yeast Anticancer Drug Screen. Data for the wt1 strain (AID 149);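 also: 0% = growth of vehicle-treated wt1 cultures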; conditions: S. cerevisiae wt1 strain (SPY 50644) growth inhibition, stronger effect = higher value
Outline: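 wt1 strain grown with compound or vehicle; inhibition taken from the growth difference.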

[3] = NCI Yeast Anticancer Drug Screen. Data for the rad50EPP+ strain (AID 151);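 also: 0% = growth of vehicle-treated control cultures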; conditions: S. cerevisiae rad50 mutant strain, stronger effect = higher value
Outline: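 Genetically defined yeast (rad50EPP+, DNA damage repair alteration) is grown with compound, and inhibition of growth is expressed relative to vehicle-treated controls.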

[4] = NCI Yeast Anticancer Drug Screen. Data for the rad50 strain (AID 155);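 also: 0% = growth of vehicle-only cultures of the same strain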; conditions: S. cerevisiae rad50 strain growth inhibition, stronger effect = higher value
Outline: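 DNA repair mutant yeast, compound exposure, growth read-out; inhibition is taken relative to vehicle.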

[5] = NCI Yeast Anticancer Drug Screen. Data for the mec2-1 strain (AID 157); conditions: S. cerevisiae mec2-1 strain, stronger effect = higher value
Outline: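 Each compound was tested on mec2-1 yeast, a strain altered in DNA damage repair or cell cycle control. Growth inhibition is reported relative to vehicle.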

[6] = NCI Yeast Anticancer Drug Screen. Data for the rad14 strain (AID 159);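 also: 0% = growth of vehicle-treated control cultures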; conditions: S. cerevisiae rad14 strain growth inhibition, stronger effect = higher value
Outline: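 DNA repair-defective yeast, compound-exposed; % growth inhibition derived by comparison with vehicle-treated controls.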

[7] = NCI Yeast Anticancer Drug Screen. Data for the sgs1 mgt1 strain (AID 161);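 also: 0% = growth of cultures given vehicle only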; conditions: S. cerevisiae sgs1 mgt1 strain, stronger effect = higher value
Outline: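 Test agents were incubated with a DNA-repair-mutant yeast strain. Growth was then read and compared against vehicle-treated controls.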

[8] = NCI Yeast Anticancer Drug Screen. Data for the CLN2oe strain (AID 163);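 also: 0% = growth of vehicle-only control cultures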; conditions: S. cerevisiae CLN2oe strain, stronger effect = higher value
Outline: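 First, the altered yeast strain was treated with each compound; second, its growth was measured; finally, inhibition was derived by comparison with vehicle controls.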

[9] = NCI Yeast Anticancer Drug Screen. Data for the cln2 rad14 strain (AID 165);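 also: 0% = growth equal to vehicle treated cultures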; conditions: S. cerevisiae cln2 rad14 strain, stronger effect = higher value
Outline: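 Test compounds were added to cln2 rad14 yeast cultures; inhibition of growth was then determined by comparison with vehicle treatment.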

[10] = NCI Yeast Anticancer Drug Screen. Data for the mlh1 strain (AID 171);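 also: 0% = growth of vehicle-treated control cultures of the same strain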; conditions: S. cerevisiae mlh1 strain growth inhibition, stronger effect = higher value
Outline: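 Inhibition values reflect reduced yeast growth in the presence of compound, referenced to vehicle controls, using a strain chosen for its alteration in DNA repair or cell cycle control.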

[11] = NCI Yeast Anticancer Drug Screen. Data for the sgs1 strain (AID 173);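 also: 0% = growth of vehicle-only control cultures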; conditions: S. cerevisiae sgs1 mutant, stronger effect = higher value
Outline: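 Vehicle-treated cultures served as reference for growth inhibition of a yeast strain altered in DNA damage repair or cell cycle control after compound exposure.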

[12] = NCI Yeast Anticancer Drug Screen. Data for the mlh1 rad18 strain (AID 175); conditions: S. cerevisiae mlh1 rad18 strain growth inhibition, stronger effect = higher value
Outline: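 Inhibition values reflect reduced growth of mutant yeast versus vehicle-treated controls following compound exposure; the mutations affect DNA damage repair.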

[13] = NCI Yeast Anticancer Drug Screen. Data for the rad18 strain (AID 177); conditions: S. cerevisiae rad18 mutant growth inhibition, stronger effect = higher value
Outline: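 Steps: expose repair-mutant yeast to compound; measure growth; express as inhibition relative to vehicle control.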

[14] = at 5.0 µM (retest, dose inferred, filed as 0.5)
[15] = at 50.0 µM (retest, dose inferred, filed as 5.0)

Measured: growth inhibition

Cc1cc(NCCCN(C)C)c2ccc3c(ccc4c(NCCCN(C)C)cc(C)nc43)c2n1
active: [4]; [15] 90% | [7]; [15] 81% | [12]; [15] 85%
inactive: [1]; at 1.2 µM 6% | [1]; at 3.7 µM 21% | [1]; at 11.0 µM 17% | [1]; at 33.0 µM 19% | [1]; at 100.0 µM 47% | [2]; at 1.2 µM 22% | [2]; at 3.7 µM 18% | [2]; at 11.0 µM 15% | [2]; at 33.0 µM 9% | [2]; at 100.0 µM 27% | [3]; at 1.2 µM 6% | [3]; at 3.7 µM 6% | [3]; at 11.0 µM 11% | [3]; at 33.0 µM -26% | [3]; at 100.0 µM 22% | [4]; at 1.2 µM 21% | [4]; at 3.7 µM 17% | [4]; [14] 11% | [4]; at 11.0 µM 17% | [4]; at 33.0 µM 21% | [4]; at 50.0 µM 55.9% | [4]; at 100.0 µM 59% | [5]; at 1.2 µM 7% | [5]; at 3.7 µM 15% | [5]; [14] 5% | [5]; at 11.0 µM 11% | [5]; at 33.0 µM 12% | [5]; [15] 31% | [5]; at 50.0 µM 25.6% | [5]; at 100.0 µM 35% | [6]; at 1.2 µM 2% | [6]; at 3.7 µM 3% | [6]; at 11.0 µM 15% | [6]; at 33.0 µM 22% | [6]; at 100.0 µM 58% | [7]; [14] 7% | [7]; at 50.0 µM 18.6% | [8]; at 1.2 µM -7% | [8]; at 3.7 µM -4% | [8]; at 11.0 µM -1% | [8]; at 33.0 µM 17% | [8]; at 100.0 µM 52% | [9]; [14] 8% | [9]; [15] 57% | [9]; at 50.0 µM 19.1% | [10]; at 1.2 µM 15% | [10]; at 3.7 µM 18% | [10]; at 11.0 µM 23% | [10]; at 33.0 µM 25% | [10]; at 100.0 µM 37% | [11]; at 1.2 µM 3% | [11]; at 3.7 µM 10% | [11]; at 11.0 µM 7% | [11]; at 33.0 µM 8% | [11]; at 100.0 µM 46% | [12]; [14] 10% | [12]; at 50.0 µM 9.8% | [13]; at 1.2 µM 10% | [13]; at 3.7 µM 4% | [13]; at 11.0 µM 2% | [13]; at 33.0 µM -8% | [13]; at 100.0 µM 34%
